This passage reports binding signal results from PMC7862700, “An all-to-all approach to the identification of sequence-specific readers for epigenetic DNA modifications on cytosine”.

What all share (assay): DAPPL (digital affinity profiling via proximity ligation, sequencing); 10 mM Tris-HCl pH 7.5, 50 mM NaCl, 1 mM DTT, 4% glycerol, room temperature, 30 min; GST-TFs on glutathione beads, 16-mer random dsDNA library, 0.1% formaldehyde crosslink after washing; high values mean tight binding
In one test the target is T1, FLI1 (Homo sapiens, UniProt Q01543 1-452).
T1 sequence: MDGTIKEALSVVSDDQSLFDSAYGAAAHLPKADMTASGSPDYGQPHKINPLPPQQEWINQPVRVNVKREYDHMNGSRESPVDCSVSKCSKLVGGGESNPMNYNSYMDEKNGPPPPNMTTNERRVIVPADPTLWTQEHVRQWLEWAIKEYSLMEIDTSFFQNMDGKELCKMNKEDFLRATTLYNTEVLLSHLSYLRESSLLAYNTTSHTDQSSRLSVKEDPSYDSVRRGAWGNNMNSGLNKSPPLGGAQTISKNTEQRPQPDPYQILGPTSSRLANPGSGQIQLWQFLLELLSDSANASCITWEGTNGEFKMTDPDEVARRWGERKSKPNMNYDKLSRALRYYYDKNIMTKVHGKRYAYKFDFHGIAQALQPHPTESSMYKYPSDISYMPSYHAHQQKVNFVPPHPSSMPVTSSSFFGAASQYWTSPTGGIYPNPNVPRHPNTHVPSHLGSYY
Particulars: protein: recombinant; tags: N-terminal GST; dsDNA, one strand shown. Put shortly:
(§1)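 Sequencing on an Illumina NextSeq500 followed washing, crosslinking with 0.1% formaldehyde, proximity ligation (BsaI/T4 ligase, 1 h, 37 °C) and PCR amplification of pools that had been incubated for 30 min at room temperature with 200 nmole of a random double-stranded 16-mer DNA library in Tris/NaCl/DTT/glycerol buffer. Each pool held DNA-barcoded human transcription factors, expressed in yeast as GST fusions and captured on glutathione beads, plus a tag-only sample. Binding signal is a hexamer's read frequency for a factor divided by its frequency in the tag-only sample.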

Another test concerns the target T2, ELK1 (Homo sapiens, UniProt P19419 1-428).
T2 sequence: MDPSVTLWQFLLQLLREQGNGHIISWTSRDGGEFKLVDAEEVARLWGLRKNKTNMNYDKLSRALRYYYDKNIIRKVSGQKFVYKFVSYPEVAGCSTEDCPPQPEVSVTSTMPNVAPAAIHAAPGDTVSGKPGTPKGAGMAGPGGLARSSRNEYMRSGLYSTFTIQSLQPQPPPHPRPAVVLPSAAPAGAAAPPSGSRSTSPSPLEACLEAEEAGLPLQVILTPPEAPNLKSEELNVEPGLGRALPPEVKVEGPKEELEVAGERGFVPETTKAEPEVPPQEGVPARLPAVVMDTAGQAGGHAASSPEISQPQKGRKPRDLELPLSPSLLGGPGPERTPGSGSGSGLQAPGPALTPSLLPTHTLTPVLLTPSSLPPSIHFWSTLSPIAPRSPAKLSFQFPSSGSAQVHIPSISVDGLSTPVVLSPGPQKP
The following applies: protein: recombinant; tags: N-terminal GST; dsDNA, one strand shown. In a few lines:
as §1

The target in a further test is T3, GABPA (Homo sapiens, UniProt Q06546 1-454).
T3 sequence: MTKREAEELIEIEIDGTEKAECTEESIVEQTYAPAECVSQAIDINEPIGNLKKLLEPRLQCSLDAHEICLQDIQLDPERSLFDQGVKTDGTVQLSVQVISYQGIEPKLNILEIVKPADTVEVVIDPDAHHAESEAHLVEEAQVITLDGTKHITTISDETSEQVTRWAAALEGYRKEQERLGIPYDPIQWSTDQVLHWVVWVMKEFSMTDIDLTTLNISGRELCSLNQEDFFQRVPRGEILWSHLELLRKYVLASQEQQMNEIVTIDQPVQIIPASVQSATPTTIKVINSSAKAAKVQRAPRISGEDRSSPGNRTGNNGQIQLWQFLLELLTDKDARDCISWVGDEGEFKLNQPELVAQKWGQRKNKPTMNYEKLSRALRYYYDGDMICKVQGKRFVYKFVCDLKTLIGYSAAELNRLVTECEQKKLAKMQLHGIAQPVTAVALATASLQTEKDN
The following applies: protein: recombinant; tags: N-terminal GST; dsDNA, one strand shown. Put shortly:
as §1

For another test, the target named is T4, ERG (Homo sapiens, UniProt P11308 1-479).
T4 sequence: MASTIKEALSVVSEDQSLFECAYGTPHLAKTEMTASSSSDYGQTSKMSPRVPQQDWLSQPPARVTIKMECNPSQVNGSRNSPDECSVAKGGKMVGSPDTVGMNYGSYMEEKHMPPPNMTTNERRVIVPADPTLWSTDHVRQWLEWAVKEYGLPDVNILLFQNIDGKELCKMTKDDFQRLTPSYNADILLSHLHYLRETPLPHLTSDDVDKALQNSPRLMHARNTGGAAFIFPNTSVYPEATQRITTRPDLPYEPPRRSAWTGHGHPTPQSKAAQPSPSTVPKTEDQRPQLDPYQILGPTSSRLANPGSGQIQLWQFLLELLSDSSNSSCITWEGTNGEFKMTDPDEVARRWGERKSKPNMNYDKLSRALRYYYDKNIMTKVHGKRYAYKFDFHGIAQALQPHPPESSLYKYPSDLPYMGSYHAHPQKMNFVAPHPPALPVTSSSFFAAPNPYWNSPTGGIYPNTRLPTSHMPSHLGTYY
The following applies: protein: recombinant; tags: N-terminal GST; dsDNA, one strand shown. In a few lines: as §1

The target in the next test is ELF1 (Homo sapiens, UniProt P32519 1-619). Particulars: protein: recombinant; tags: N-terminal GST; dsDNA, one strand shown. In a few lines:
as §1

In another test the target is T5, EHF (Homo sapiens, UniProt Q9NZC4 1-300).
T5 sequence: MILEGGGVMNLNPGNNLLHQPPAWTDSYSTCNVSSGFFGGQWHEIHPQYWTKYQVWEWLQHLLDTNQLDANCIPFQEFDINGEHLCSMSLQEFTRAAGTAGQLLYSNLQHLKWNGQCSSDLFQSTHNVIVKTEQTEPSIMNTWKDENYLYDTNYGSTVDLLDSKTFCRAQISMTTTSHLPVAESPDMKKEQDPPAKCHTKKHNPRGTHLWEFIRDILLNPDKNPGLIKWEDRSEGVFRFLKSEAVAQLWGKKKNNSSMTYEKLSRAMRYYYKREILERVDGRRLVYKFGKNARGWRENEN
The following applies: protein: recombinant; tags: N-terminal GST; dsDNA, one strand shown. Put shortly:
as §1

Another test addresses SPI1 (Homo sapiens, UniProt P17947 1-270). The following applies: protein: recombinant; tags: N-terminal GST; dsDNA, one strand shown. Put shortly: as §1
A further test concerns the target SPIB (Homo sapiens, UniProt Q01892 1-262). The following applies: protein: recombinant; tags: N-terminal GST; dsDNA, one strand shown. Put shortly: as §1
The next test addresses T6, ELK3 (Homo sapiens, UniProt P41970 1-407).
T6 sequence: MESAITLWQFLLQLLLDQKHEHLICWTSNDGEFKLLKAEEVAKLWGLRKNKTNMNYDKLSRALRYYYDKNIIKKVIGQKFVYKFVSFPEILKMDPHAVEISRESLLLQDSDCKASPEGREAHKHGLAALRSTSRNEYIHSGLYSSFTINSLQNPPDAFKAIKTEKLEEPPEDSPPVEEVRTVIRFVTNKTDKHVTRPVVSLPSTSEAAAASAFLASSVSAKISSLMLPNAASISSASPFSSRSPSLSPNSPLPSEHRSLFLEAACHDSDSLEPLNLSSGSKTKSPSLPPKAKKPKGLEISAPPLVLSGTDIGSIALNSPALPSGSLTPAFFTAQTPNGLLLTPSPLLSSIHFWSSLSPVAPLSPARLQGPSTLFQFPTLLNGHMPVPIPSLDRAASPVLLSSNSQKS
Particulars: protein: recombinant; tags: N-terminal GST; dsDNA, one strand shown. Put shortly: as §1

The target in a further test is T7, FEV (Homo sapiens, UniProt Q99581 1-238).
T7 sequence: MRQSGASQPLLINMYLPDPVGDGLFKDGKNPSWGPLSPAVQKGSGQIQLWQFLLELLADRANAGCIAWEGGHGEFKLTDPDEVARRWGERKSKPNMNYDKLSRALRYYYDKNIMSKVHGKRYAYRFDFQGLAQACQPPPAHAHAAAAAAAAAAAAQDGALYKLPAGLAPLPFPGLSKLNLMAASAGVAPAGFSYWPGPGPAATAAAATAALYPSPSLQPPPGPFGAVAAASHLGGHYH
Particulars: protein: recombinant; tags: N-terminal GST; dsDNA, one strand shown. In a few lines:
as §1

A further test deals with ETV5 (Homo sapiens, UniProt P41161 1-510). Particulars: protein: recombinant; tags: N-terminal GST; dsDNA, one strand shown. Put shortly:
as §1

Another test deals with HSF1 (Homo sapiens, UniProt Q00613 1-529). The following applies: protein: recombinant; tags: N-terminal GST; chain copies: 3; dsDNA, one strand shown. In a few lines: as §1
In the next test the target is T8, SPIC (Homo sapiens, UniProt Q8N5J4 1-248).
T8 sequence: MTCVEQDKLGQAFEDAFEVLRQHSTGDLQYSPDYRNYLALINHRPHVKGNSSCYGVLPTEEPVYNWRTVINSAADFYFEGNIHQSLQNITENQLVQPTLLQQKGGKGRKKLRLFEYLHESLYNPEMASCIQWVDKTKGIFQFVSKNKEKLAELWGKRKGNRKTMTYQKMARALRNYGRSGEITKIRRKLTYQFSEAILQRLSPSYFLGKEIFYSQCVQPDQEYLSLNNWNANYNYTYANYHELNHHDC
Particulars: protein: recombinant; tags: N-terminal GST; dsDNA, one strand shown. In a few lines:
as §1

For another test, the target named is ELF4 (Homo sapiens, UniProt Q99607 1-663). The following applies: protein: recombinant; tags: N-terminal GST; dsDNA, one strand shown. In a few lines:
as §1

In the next test the target is T9, ELK4 (Homo sapiens, UniProt P28324-2 1-405).
T9 sequence: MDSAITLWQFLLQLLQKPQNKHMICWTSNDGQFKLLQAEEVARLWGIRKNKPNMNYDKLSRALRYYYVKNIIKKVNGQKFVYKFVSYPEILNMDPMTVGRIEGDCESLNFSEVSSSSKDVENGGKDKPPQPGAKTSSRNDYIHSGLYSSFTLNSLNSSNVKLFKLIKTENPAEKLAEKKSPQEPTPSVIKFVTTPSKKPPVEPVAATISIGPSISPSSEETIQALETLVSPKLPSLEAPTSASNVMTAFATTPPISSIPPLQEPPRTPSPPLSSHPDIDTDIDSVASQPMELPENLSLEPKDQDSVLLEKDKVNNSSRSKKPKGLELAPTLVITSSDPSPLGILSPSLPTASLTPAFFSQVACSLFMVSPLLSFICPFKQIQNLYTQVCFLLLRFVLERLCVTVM
The following applies: protein: recombinant; tags: N-terminal GST; dsDNA, one strand shown. In a few lines: as §1

The target of another test is T10, ETV2 (Homo sapiens, UniProt O00321 1-342).
T10 sequence: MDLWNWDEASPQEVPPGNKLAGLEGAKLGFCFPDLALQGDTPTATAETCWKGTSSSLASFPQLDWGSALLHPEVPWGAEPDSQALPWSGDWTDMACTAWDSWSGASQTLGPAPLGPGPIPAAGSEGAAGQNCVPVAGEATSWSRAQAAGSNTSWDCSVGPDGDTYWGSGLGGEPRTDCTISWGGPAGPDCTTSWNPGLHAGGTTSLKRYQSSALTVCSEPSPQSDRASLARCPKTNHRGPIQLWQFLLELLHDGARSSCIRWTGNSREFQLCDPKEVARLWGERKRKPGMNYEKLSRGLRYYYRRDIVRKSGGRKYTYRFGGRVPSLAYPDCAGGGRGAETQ
Particulars: protein: recombinant; tags: N-terminal GST; dsDNA, one strand shown. In a few lines:
as §1

The next test deals with T11, ELF3 (Homo sapiens, UniProt P78545 1-371).
T11 sequence: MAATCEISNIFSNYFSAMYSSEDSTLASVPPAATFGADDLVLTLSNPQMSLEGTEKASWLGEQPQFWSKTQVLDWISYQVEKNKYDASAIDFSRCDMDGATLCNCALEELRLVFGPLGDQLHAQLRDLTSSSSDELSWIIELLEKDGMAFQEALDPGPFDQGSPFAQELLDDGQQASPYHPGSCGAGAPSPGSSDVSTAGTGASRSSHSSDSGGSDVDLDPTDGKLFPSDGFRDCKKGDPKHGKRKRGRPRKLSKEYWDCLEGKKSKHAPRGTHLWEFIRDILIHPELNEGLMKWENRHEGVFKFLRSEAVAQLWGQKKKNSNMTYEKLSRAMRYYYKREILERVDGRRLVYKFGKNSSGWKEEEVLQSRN
The following applies: protein: recombinant; tags: N-terminal GST; dsDNA, one strand shown. In a few lines:
as §1

The next test concerns the target ETV1 (Homo sapiens, UniProt P50549 1-477). Particulars: protein: recombinant; tags: N-terminal GST; dsDNA, one strand shown. Put shortly:
as §1

Sequence of SPIB (Q01892 whole entry): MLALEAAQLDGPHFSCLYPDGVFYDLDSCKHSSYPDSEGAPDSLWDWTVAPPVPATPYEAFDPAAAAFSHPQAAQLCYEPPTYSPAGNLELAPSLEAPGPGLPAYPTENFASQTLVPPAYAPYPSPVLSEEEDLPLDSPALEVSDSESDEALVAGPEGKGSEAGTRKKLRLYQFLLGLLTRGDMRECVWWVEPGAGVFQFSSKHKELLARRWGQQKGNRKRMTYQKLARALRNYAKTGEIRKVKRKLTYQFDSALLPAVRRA
Sequence of HSF1 (Q00613 whole entry): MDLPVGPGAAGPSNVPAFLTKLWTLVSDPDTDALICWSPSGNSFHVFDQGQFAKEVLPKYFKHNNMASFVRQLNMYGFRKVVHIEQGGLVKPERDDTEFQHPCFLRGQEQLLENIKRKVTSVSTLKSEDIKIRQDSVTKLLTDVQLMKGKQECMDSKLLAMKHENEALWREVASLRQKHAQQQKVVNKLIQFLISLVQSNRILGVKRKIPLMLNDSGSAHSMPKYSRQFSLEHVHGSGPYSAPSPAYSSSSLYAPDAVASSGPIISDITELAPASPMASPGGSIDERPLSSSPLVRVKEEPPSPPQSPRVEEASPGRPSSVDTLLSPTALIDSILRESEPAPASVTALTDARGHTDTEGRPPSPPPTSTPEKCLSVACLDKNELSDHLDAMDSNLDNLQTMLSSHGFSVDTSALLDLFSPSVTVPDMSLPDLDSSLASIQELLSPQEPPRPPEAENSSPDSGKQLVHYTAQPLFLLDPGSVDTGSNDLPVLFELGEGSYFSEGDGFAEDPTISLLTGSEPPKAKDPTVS
Sequence of ETV5 (P41161 whole entry): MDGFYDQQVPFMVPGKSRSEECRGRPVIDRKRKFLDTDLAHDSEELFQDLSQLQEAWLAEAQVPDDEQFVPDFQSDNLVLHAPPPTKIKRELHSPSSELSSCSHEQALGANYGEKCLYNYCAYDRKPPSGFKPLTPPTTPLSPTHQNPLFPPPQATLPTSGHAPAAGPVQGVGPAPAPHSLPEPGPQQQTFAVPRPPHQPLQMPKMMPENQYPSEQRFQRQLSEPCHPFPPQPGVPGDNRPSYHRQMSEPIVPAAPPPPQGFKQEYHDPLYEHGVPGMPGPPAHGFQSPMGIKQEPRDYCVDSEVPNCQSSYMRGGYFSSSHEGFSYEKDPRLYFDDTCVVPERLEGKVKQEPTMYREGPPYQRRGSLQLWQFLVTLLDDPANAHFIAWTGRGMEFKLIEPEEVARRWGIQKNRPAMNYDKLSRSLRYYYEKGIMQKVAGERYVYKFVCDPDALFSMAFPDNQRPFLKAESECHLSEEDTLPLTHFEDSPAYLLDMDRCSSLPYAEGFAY
Sequence of ELF1 (P32519 whole entry): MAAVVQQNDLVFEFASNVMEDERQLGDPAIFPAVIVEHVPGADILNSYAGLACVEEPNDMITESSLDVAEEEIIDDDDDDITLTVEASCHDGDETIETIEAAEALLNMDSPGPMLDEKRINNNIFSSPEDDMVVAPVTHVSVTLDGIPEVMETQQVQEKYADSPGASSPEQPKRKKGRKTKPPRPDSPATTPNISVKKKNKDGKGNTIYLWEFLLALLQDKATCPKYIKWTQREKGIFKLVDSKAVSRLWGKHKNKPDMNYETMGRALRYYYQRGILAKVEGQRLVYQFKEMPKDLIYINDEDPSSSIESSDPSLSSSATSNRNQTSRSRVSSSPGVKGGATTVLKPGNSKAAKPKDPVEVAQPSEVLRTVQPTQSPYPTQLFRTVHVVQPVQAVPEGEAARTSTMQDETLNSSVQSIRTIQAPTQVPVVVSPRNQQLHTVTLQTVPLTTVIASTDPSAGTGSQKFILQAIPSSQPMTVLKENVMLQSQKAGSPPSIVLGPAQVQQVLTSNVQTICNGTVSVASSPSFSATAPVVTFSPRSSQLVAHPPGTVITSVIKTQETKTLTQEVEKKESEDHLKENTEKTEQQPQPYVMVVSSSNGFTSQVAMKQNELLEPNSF
Sequence of ELF4 (Q99607 whole entry): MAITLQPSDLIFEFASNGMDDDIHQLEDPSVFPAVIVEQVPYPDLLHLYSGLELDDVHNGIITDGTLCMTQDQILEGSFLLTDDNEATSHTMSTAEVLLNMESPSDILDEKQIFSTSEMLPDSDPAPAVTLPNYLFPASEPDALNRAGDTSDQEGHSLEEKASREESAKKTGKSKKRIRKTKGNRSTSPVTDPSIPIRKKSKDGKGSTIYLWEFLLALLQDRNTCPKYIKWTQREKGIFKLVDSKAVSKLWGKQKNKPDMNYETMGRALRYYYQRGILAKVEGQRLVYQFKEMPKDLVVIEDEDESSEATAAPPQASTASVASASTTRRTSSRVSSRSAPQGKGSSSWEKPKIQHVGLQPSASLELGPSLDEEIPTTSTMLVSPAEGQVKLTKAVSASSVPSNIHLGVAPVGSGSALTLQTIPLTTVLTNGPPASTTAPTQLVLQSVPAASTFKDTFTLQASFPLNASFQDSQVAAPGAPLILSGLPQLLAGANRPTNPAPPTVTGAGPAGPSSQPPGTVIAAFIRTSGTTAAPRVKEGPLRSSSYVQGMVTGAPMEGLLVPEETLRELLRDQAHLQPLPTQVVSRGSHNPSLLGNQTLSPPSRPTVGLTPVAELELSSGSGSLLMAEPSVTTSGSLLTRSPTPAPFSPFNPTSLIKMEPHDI
Sequence of ETV1 (P50549 whole entry): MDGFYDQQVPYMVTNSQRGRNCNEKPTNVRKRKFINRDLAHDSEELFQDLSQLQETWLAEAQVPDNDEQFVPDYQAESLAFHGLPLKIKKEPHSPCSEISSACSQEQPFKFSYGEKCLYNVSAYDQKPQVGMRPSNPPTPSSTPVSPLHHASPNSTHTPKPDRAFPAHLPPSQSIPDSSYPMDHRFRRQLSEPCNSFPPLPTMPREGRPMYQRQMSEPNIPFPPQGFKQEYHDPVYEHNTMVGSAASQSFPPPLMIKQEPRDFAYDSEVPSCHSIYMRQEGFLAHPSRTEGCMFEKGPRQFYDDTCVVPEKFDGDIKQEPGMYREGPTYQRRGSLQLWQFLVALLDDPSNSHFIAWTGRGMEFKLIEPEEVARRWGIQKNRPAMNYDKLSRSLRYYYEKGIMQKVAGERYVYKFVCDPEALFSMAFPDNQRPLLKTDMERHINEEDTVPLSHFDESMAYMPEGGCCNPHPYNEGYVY

For the sequence TCGTAC, the binding signal with FLI1 is 1.13 fold enrichment (6-mer frequency, TF over GST control); with ELK1 it was 1.13 fold enrichment (6-mer frequency, TF over GST control); with GABPA it was 1.18 fold enrichment (6-mer frequency, TF over GST control); in the test with ERG, 1.06 fold enrichment (6-mer frequency, TF over GST control); with ELF1 it was 1.14 fold enrichment (6-mer frequency, TF over GST control); with EHF it was 1.14 fold enrichment (6-mer frequency, TF over GST control). The binding signal with SPI1 was 1.06 fold enrichment (6-mer frequency, TF over GST control); in the test with SPIB it was 1.04 fold enrichment (6-mer frequency, TF over GST control); in the test with ELK3, 1.11 fold enrichment (6-mer frequency, TF over GST control); with FEV, 1.13 fold enrichment (6-mer frequency, TF over GST control); with ETV5, 1.13 fold enrichment (6-mer frequency, TF over GST control); in the test with HSF1, 1.06 fold enrichment (6-mer frequency, TF over GST control). Also, the binding signal is 1.09 fold enrichment (6-mer frequency, TF over GST control) with SPIC; 1.14 fold enrichment (6-mer frequency, TF over GST control) with ELF4; 1.03 fold enrichment (6-mer frequency, TF over GST control) with ELK4; 1.22 fold enrichment (6-mer frequency, TF over GST control) in the test with ETV2; 1.22 fold enrichment (6-mer frequency, TF over GST control) with ELF3; 1.18 fold enrichment (6-mer frequency, TF over GST control) with ETV1.
